Here are results for 40 molecules from PubChem BioAssay (EPA / NIEHS).

Structures are written as SMILES. Inconclusive results are not listed. The source made the active and inactive calls. The calls were made as follows: active = hit-call score of the fitted dose curve at least 0.9, where 1 is the maximum; inconclusive = response in the unintended direction; inactive = score below 0.9.

A short description of this assay: ATG_M_32_TRANS: Attagene TRANS-FACTORIAL HepG2 Assay for M32 Transcription Factor (Internal Marker) (AID 2282984). The following applies: HepG2 Attagene TRANS M32 internal marker reporter. The method, then: ATG_TRANS is a cell-based, multiplexed-readout assay that uses HepG2, a human liver cell line, with measurements taken at 24 hours after chemical dosing in a 24-well plate.ATG_M_32_TRANS is one of 30 assay component(s) measured or calculated from the ATG_TRANS assay. It is designed to make measurements of mRNA induction, a form of inducible reporter, as detected with fluorescence intensity signals by Reverse transcription polymerase chain reaction (RT-PCR) and Capillary electrophoresis technology.Data from the assay component ATG_M_32_TRANS was analyzed into 1 assay endpoint. This assay endpoint, ATG_M_32_TRANS, was analyzed in the positive analysis fitting direction relative to DMSO as the negative control and baseline of activity. Using a type of inducible reporter, measures of mRNA for gain-of-signal activity can be used to understand the background control at the transcription factor-level as they relate to the gene . Furthermore, this assay endpoint can be referred to as a secondary readout, because this assay has produced multiple assay endpoints where this one serves a background control function. To generalize the intended target to other relatable targets, this assay endpoint is annotated to the background measurement intended target family, where the subfamily is internal marker.
Human liver HepG2 cells are transiently transfected with multiple reporter transcription units (MRTUs) in 6-well plates using FuGene 6 reagent (Roche; 3 ml FuGene/1 mg DNA). The MRTU constructs are regulated by a cis-regulating element (promoter). […] A major difference between the CIS and TRANS system is that in CIS activities of endogenous TFs are measured, whereas the TRANS assay evaluates changes in activities of exogenous, chimeric NR-Gal4 proteins. […] At the end of 24 hour incubation, total RNA was isolated using TriZol reagent (Invitrogen). The isolated RNA is then reverse-transcribed using oligo(dT) primer and Mo-MLV reverse transcriptase (Invitrogen) with DNAse I (Ambion) treatment for 30 min. The one-tenth of the produced cDNA was amplified by PCR using Taq DNA polymerase (Invitrogen) and two reporter sequence-specific primers. The PCR products were fluorescently labeled by primer extension with 6-arboxyfluorescein (6-FAM) 5'-labeled reporter sequence-specific primer (2 min at 95 C, 20 s at 68 C and 10 min at 72 C) and these products were digested with 5U of HpaI (New England Biolabs) for 2h at 37 C. The fragments were purified using Qiaquick PCR columns (Qiagen), analyzed on an ABI 3130xL genetic analyzer (Applied Biosystems) with peak positions identified by using a set of X-rhodamine (ROX)-labeled MapMarker1000 molecular weight standards (BioVentures). The raw capillary electrophoresis data was processed using Attagraph software (Attagene).
For `O=C1CCCCCCCCCCC1`, the molecule was classed as inactive.
For `O=C(C=Cc1ccccc1)OCCc1ccccc1` the value was “inactive”; for `N#Cc1ccc(C2CCCc3cncn32)cc1` (stereo not given), “inactive”; for `C=CCCCCCCCCO`, “inactive”.
For `Cc1cc(C)n(CO)n1`, the call was inactive.
As for `NNS(=O)(=O)c1ccc(Oc2ccc(S(=O)(=O)NN)cc2)cc1`, the outcome was inactive.
The entry for `CCCCC/C=C\C/C=C\CCCCCCCC(=O)O` is “inactive”; for `COc1ccc(-c2coc3cc(O)cc(O)c3c2=O)cc1` it is “inactive”.
For the molecule `C=CC(=O)OCC(C)OCC(C)OCC(C)OC(=O)C=C` (stereo not given), the result was inactive.
For `CCOC(=O)[C@H](O)[C@@H](O)C(=O)OCC` the value was “inactive”; for `O=C(Nc1ccccc1)c1cc(Cl)ccc1O`, “inactive”; for `Cc1c(C(=O)c2c[nH]n(C)c2=O)ccc(S(C)(=O)=O)c1C1=NOCC1`, “inactive”.
The entry for `C=C(C)C(=O)OCC(O)COc1ccc(C(C)(C)c2ccc(OCC(O)COC(=O)C(=C)C)cc2)cc1` (stereo not given) is “inactive”; for `C=C[C@@]1(C)CC(=O)[C@]2(O)[C@@]3(C)[C@@H](O)CCC(C)(C)[C@@H]3[C@H](O)[C@H](OC(C)=O)[C@@]2(C)O1` it is “inactive”.
Take `CC(=O)OC1CCCCC1`: the result was inactive.
For the molecule `CO[Si](C)(C)OC`, the call was inactive.
As for `C=Cc1ccc(OC(C)=O)cc1`, the outcome was inactive.
On to `CCCCCC1=CCCC1=O`, for which the call was inactive.
For `CCC1(C)C(=O)N(Cl)C(=O)N1Cl` (stereo not given), the molecule was called inactive.
On to `CCC(C)C(=O)OC` (stereo not given), for which the result was inactive.
The entry for `CC(=O)OCc1ccccc1` is “inactive”.
In the case of `Cc1ccc(C)c(OCCCC(C)(C)C(=O)O)c1`, the result was inactive.
`CC(=O)/C=C/C1C(C)=CCCC1(C)C` (stereo not given): the outcome was inactive.
For `CC1=CCC2CC1C2(C)C` (stereo not given) the value was “inactive”; for `CCCCCCCCCCCCC`, “inactive”.
For `CC(C)CO` the value was “inactive”; for `CCN1CCCC1=O`, “inactive”.
For the molecule `CC(CCC(=O)O)(c1ccc(O)cc1)c1ccc(O)cc1`, the molecule was classed as inactive.
For `CCCCCC[C@@H](O)C/C=C\CCCCCCCC(=O)OCC(O)CO` (stereo not given in full), the call was inactive.
On to `CCCSSCCC`, for which the molecule was called inactive.
The entry for `CC(C)(O)Cc1ccccc1` is “inactive”; for `Cc1cc(=O)[nH]c(=O)[nH]1` it is “inactive”.
For `CCCCCCCCCCCC(=O)N(C)CC(=O)O` the value was “inactive”.
`CC(=O)C(C)C`: the molecule was called inactive.
For `CCOC(=O)C1=NN(c2ccc(Cl)cc2Cl)C(C)(C(=O)OCC)C1` (stereo not given) the value was “inactive”; for `Nc1ccc(C(=O)O)cc1`, “inactive”; for `CCCCCCOc1ccc(N)cc1`, “inactive”.
For `CC(C)c1ccc(O)c(C(C)C)c1` the value was “inactive”; for `CCOC(=O)/C=C\C(=O)OCC`, “inactive”.
The entry for `C=Cc1cccc(C)c1` is “inactive”.
